Measurements published in PubChem BioAssay AID602381 (National Center for Advancing Translational Sciences (NCATS), 2012).

These compounds were tested against Pyruvate kinase PKLR (Homo sapiens) (UniProt P30613) (assay: qHTS for Activators of Human Muscle Isoform 2 Pyruvate Kinase (PK): Extended Characterization using Reticulocyte PK). Conditions: purified hPK-R, Kinase-Glo ATP luminescence, 1 h; series mostly up to 57.5 µM; activity change, positive = activation: at the top concentration; active = well fitted curve in the direction sought with a large enough effect; inactive = no such curve, though single readings can be large or run the other way.
Description: Human pyruvate kinase reticulocyte (hPK-R) enzyme was supplied as a highly purified (>95% pure) preparation from Structural Genomics Consortium in Toronto (Ontario, Canada) and assayed for its ability to generate ATP from ADP using phosphoenolpyruvate (PEP) as a substrate. ATP generation was detected in a coupled reaction by luciferase-mediated luminescence, an ATP-dependent process. Pyruvate kinase substrates, PEP and ADP, were present in the assay at Km and approximately 10-fold below Km respectively. The enzyme was assayed at an intermediate level of activity to screen for both inhibitors and activators. NIH Chemical Genomics Center [NCGC] NIH Molecular Libraries Probe Centers Network [MLPCN] MLPCN Grant: MH085679 Assay Submitter (PI): Matthew G. Vander Heiden, Harvard Medical School
Three uL of substrate mix (at r.t.) in assay buffer (50 mM Imidazole pH7.2, 50 mM KCl, 7 mM MgCl2, 0.01% Tween 20, 0.05% BSA) was dispensed into white solid bottom 1,536 well microtiter plates so that the final concentrations of substrates in the assay were 0.1 mM ADP and 0.5 mM PEP. 23 nL of compound were delivered by a pin tool and 1 uL of enzyme mix (final concentration of 0.1 nM) in assay buffer (4 degree Celsius) was added. Plates were incubated at room temperature for 1 hour. Two uL of detection mix (Kinase-Glo, Promega; at 4 degree Celsius protected from light) was added and luminescence read by a ViewLux (Perkin Elmer) at 1 second exposure/plate. Data were normalized to the uninhibited (row 31). Additionally, a no enzyme and 5-fold enzyme control was dispensed in row 32, split equally between the two conditions.

Pyruvate kinase PKLR (Homo sapiens), sequence (P30613 whole entry, looked up, canonical isoform): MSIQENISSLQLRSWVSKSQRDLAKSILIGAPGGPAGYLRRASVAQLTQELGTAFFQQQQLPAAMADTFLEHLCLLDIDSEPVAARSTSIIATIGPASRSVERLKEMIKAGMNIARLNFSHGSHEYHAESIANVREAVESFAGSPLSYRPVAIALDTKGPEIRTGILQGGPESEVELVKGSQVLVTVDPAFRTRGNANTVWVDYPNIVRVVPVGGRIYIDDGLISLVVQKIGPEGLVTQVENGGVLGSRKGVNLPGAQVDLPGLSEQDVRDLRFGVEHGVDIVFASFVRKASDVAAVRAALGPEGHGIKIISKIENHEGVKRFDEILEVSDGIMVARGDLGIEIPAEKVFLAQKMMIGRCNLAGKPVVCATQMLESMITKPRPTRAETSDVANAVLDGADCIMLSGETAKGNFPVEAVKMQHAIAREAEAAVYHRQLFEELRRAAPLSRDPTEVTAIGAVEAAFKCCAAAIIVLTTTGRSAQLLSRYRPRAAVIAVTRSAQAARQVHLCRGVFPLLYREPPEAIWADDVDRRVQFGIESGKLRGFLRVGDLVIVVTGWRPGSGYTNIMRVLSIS

Activity change, positive = activation, inactive:
COc1cccc(Cn2ncc3c4sc(S(C)=O)cc4n(C)c3c2=O)c1 (stereo not given) 11.7%
Cc1cc2c(s1)c1cnn(Cc3cc(F)ccc3F)c(=O)c1n2C -18.9%
Cc1cc2c(s1)c1cnn(Cc3c(Cl)ccc(C)c3F)c(=O)c1n2C -1.16%
Cc1cc2c(s1)c1cnn(Cc3ccc(F)cc3F)c(=O)c1n2C -0.917%
Cc1cc2c(s1)c1cnn(Cc3cc(F)c(F)cc3F)c(=O)c1n2C 5.17%
